# According to PubChem BioAssay (NCATS):
# Inconclusive results are not listed. The source made the active and inactive calls. The call rests on the fitted dose curve; in most records, active means well fitted inhibition curve with a large enough effect; inconclusive means small, poorly fitted or top-dose-only effect; inactive means flat fitted curve, though single readings scatter.
# Assay: P-glycoprotein substrates identified in KB-8-5-11 adenocarcinoma cell line, qHTS therapeutic library screen (AID 1346987); further: nearly all actives have a fitted effect of over 65% in size
# Settings: KB-8-5-11 (P-gp overexpressing) viability, CellTiter-Glo, 72 h; series mostly up to 44.5 µM; activity change, negative = cytotoxicity: at the top concentration
# Outline: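 KB-8-5-11: colchicine-selected sub-line of KB-3-1 over-expressing P-gp; assay medium lacked colchicine. 72 h drug exposure at 37 degree C, CellTiter-Glo.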
# On the % scale 0 is the no-effect control and ±100 the full control effect.
Compound,outcome,"activity change, negative = cytotoxicity"
CC(=O)O[C@H]1[C@H](OC(=O)C(C)C)[C@]2(C)OC3(CC[C@]2(C)[C@H]2CCC[C@]4(CO4)[C@]12C)COC(=O)C3 (stereo partly drawn),inactive [at 17.3 µM],
CC(=O)c1ccc(O[C@@H]2OC[C@@H](O)[C@H](O)[C@H]2O[C@]2(CO)O[C@H](CO)[C@@H](O)[C@@H]2O)c(O)c1,,4.09% [at 17.3 µM] (inactive)
CC[C@@H]1C(=O)O[C@]23C=C[C@@H]4C(C(=O)OC)=CO[C@H](O[C@@H]12)[C@@H]43,,-10.6% (inactive)
CC1CCC2(C)CCC3(C)C(=CCC4C5(C)CCC(O)C(C)(C(=O)O)C5CCC43C)C2C1C (stereo not drawn),,7.94% [at 17.3 µM] (inactive)
C/C=C(/C)C(=O)OC1C2OC2C2(CO2)C2C3OC(=O)C(C)C3CCC12C (stereo not drawn),,6.03% (inactive)
C[C@@H]1CC[C@]2(C(=O)O)CC[C@]3(C)C(=CCC4[C@@]5(C)C[C@@H](O)[C@H](O)[C@@](C)(CO)C5CC[C@]43C)C2[C@H]1C (stereo partly drawn),inactive [at 17.3 µM],
C=CC(C)(O)CCC1C(C)(O)CCC2C(C)(C)CCCC21C (stereo not drawn),,-4.2% (inactive)
C[C@H]1[C@@H](O)[C@H](O)C2[C@]3(C)C([C@@H](O)[C@H]4OC(=O)[C@@H]1[C@@]24C)[C@](C)(O)C=C[C@H]3O[C@@H]1O[C@H](CO)[C@@H](O)[C@H](O)[C@H]1O (stereo partly drawn),,9.72% [at 17.3 µM] (inactive)
CC(C)=C1C[C@@]2(C)C(=CC1=O)CC[C@@H](O)[C@@H]2C,,-2.24% (inactive)
C/C=C(/C)C(=O)OC1C(OC(C)=O)C23C(O)OC4(CCC5C6(C)CCC(OC7OC(C(=O)O)C(O)C(OC8OC(CO)C(O)C(O)C8OC8OC(C)C(O)C(O)C8OC8OCC(O)C(O)C8O)C7OC7OC(CO)C(O)C(O)C7O)C(C)(C)C6CCC5(C)C4(C)CC2OC(C)=O)C3CC1(C)C (stereo not drawn),inactive [at 9.29 µM],
CC1OC(OC2C(OC(=O)[C@]34CCC(C)(C)C[C@H]3C3=CCC5[C@@]6(C)CC[C@H](OC7OC(C(=O)O)C(O)C(O)C7O)C(C)(C)C6CC[C@@]5(C)[C@]3(C)CC4O)OC(CO)C2O)C(O)C(O)C1OC1OCC(O)C(O)C1O (stereo partly drawn),,7.83% [at 9.29 µM] (inactive)
CC1(C)C(=O)N2c3ccccc3C(O)(CC(C(=O)O)n3cnc4ccccc4c3=O)C2N1O (stereo not drawn),inactive [at 17.3 µM],
CC(=O)OC[C@]12[C@@H](OC(=O)c3ccoc3)C[C@@H]3[C@@H](OC(C)=O)[C@]1(OC3(C)C)[C@@](C)(O)C[C@H](OC(=O)c1ccoc1)[C@@H]2OC(=O)c1ccoc1,,-11.7% [at 17.3 µM] (inactive)
C/C=C(\C)C(=O)OC[C@H]1O[C@@H](O[C@H]2[C@@H](O[C@H]3O[C@H](COC(=O)/C(C)=C/C)[C@@H](O)[C@H](O)[C@H]3O[C@@H]3O[C@H](COC(=O)/C(C)=C/C)[C@@H](O)[C@H](OC(=O)/C(C)=C/C)[C@H]3O)O[C@H](COC(=O)/C(C)=C/C)[C@@H](O)[C@@H]2O)[C@H](O)[C@@H](O)[C@@H]1O,,0.351% [at 9.29 µM] (inactive)
O=C(O)/C=C/c1ccc(O[C@@H]2O[C@H](CO)[C@@H](O)[C@H](O)[C@H]2O)cc1,,3.17% (inactive)
CC1=C2C(=O)C=C(CO[C@@H]3O[C@H](CO)[C@@H](O)[C@H](O)[C@H]3O)[C@@H]2[C@H]2OC(=O)[C@H](C)[C@@H]2[C@@H](O)C1,inactive [at 17.3 µM],
CCc1nn(CCO)c(CC)c1Oc1cc(C#N)cc(C#N)c1,,-0.0104% (inactive)
Fc1cccc(CN(C2=NCCN2)c2c(Cl)cccc2Cl)c1,,1.01% (inactive)
COC(=O)C1=CO[C@@H](O[C@@H]2O[C@H](CO)[C@@H](O)[C@H](O)[C@H]2O)[C@H]2[C@@H]1C=C[C@]21C=C([C@H](C)OC(=O)/C=C/c2ccc(O[C@@H]3O[C@H](CO)[C@@H](O)[C@H](O)[C@H]3O)cc2)C(=O)O1,inactive [at 17.3 µM],
C[C@@H]1O[C@@H](O[C@@H]2[C@@H](O)[C@H](O[C@H]3[C@H](O[C@H]4CC[C@@]5(C)C(CC[C@]6(C)C5CC=C5[C@@H]7CC(C)(C)CC[C@]7(C(=O)O[C@@H]7O[C@H](CO)[C@@H](O)[C@H](O)[C@H]7O)CC[C@]56C)C4(C)C)O[C@H](C(=O)O)[C@@H](O)[C@@H]3O)OC[C@H]2O)[C@H](O)[C@H](O)[C@H]1O (stereo partly drawn),,6.37% [at 9.29 µM] (inactive)
COC(=O)C1=COC(O[C@@H]2O[C@H](CO)[C@@H](O)[C@H](O)[C@H]2O)C2C(C)C(=O)CC12 (stereo partly drawn),inactive,
CC(=O)O[C@@]1(C)[C@@H]2CC(=C(C)C)C(=O)C[C@@]2(C)CC[C@H]1OC(=O)C1(C)OC1C (stereo partly drawn),,-5.3% (inactive)
CC(C)=CCc1c(O)cc2oc3cc(C)cc(O)c3c2c1C,,-14.4% (inactive)
